Experimental data taken from PubChem BioAssay AID1347141 (National Center for Advancing Translational Sciences (NCATS), 2019).
Some of the results follow. Records with an inconclusive call do not appear. Activity calls are given as the source filed them. Calls come from the whole dose curve; as a rule, active = well fitted inhibition curve with a large enough effect; inconclusive = small, poorly fitted or top-dose-only effect; inactive = flat fitted curve, though single readings scatter.

Experiment: qHTS of pediatric cancer cell lines to identify multiple opportunities for drug repurposing: Orthogonal 3D viability screen for RD cells
Conditions: RD rhabdomyosarcoma 3D spheroid viability, PI/Hoechst imaging, 72 h; series mostly up to 30.7 µM; activity change, negative = viability loss: at the top concentration
Description: Drug repurposing or repositioning has been offered as a strategy for drug development in oncology programs. This approach has special potential for childhood cancers and other rare or orphan diseases, where the expected return on new drug development has been a disincentive to pharmaceuticals. […] In this project we exploit the poly-pharmacology of drugs to discover new indications via phenotypic screening of a panel of 19 well-characterized cell lines derived from solid tumors seen in children and adolescents. The goal is to identify approved drugs with previously unrecognized anticancer properties that has the potential to reveal new mechanisms and biological processes involved in carcinogenesis or drug resistance. We employed a titration-based paradigm (quantitative high-throughput screening or qHTS), where all compounds were tested at multiple concentrations for their effect on cell viability. Concentration-response curves (CRCs) were derived directly from the primary screen, and both potency and efficacy values were used to identify compounds with robust bioactivity profiles. […] These two assays will be used to validate active compounds and assess the correlation of compound's potency in 2D vs 3D cultures on selected cell lines. Assay Submitter: Nathalia J. Martinez, National Center for Advancing Translational Sciences, National Institutes of Health, Rockville, MD, USA; email: natalia.martinez@nih.gov Shen, M et al. Quantitative high-throughput phenotypic screening of pediatric cancer cell lines identifies multiple opportunities for drug repurposing. Oncotarget 2017 Dec 19;9(4):4758-4772. PMID 29435139.
The cells were obtained from University of North Carolina (UNC), Pediatric Preclinical Testing Program (PPT), and Coriell Institute (CI). qHTS viability in 3D culture: Cells were assayed in phenol red-free growth media at a density of 1,000 cells/well, with the exception of Daoy, and SH-N-SH which were assayed at 1,500 cells/ well. Thirty muL of cells were dispensed into 384-well, ULA, round bottom plates (Corning) using a Multidrop dispenser. Plates were spun down at 1,000 rpm for 1 min and incubated at 37 degrees C, 5% CO2, under a humidified atmosphere for either 24 (Daoy) or 48 hours (all other cell lines) to allow spheroid formation. Ninety-two nanoliter of compounds and controls (neutral control DMSO or positive control bortezomib at final concentrations of 0.5 µM) were subsequently transferred via GNF Pintool. Plates were sealed using a breathable seal (Diversified Biotech, Dedham, MA) and incubated for 72 hours at 37 degrees C. Spheroid viability was first determined by high-content imaging using Hoechst 33342 and Propidium Iodide (PI, ThermoFisher Scientific), followed by addition of CellTiter-Glo 3D (Promega). Specifically, 3 µL/well of PBS containing a 1:500 dilution of both dyes was dispensed using Multidrop. Dyes were incubated for 1 hour before imaging using the Celigo Image Cytometer. Then, 20 µl of CellTiter-Glo 3D were added per well. Plates were incubated for 30 min at RT on a VWR microplate shaker (300 rpm) and analyzed for luminescence intensity using a ViewLux High-throughput CCD imager equipped with clear filters. Image analysis was done using the Celigo Tumorsphere 1+2+3 application software as previously described. […] The data were exported to Excel, and the average fluorescent intensities were used to calculate the ratio of PI over Hoechst, which was used to quantify viability. […]

SMILES	Potency	activity change, negative = viability loss
CC[C@]1(O)C[C@@H]2CN(CCc3c([nH]c4ccccc34)[C@@](C(=O)OC)(c3cc4c(cc3OC)N(C)[C@H]3[C@@](O)(C(=O)OC)[C@H](OC(C)=O)[C@]5(CC)C=CCN6CC[C@]43[C@@H]65)C2)C1	45.6 nM (active)	–
C=C1C(=CC=C2CCC[C@]3(C)[C@@H]([C@H](C)C=C[C@H](C)C(C)C)CC[C@@H]23)C[C@@H](O)C[C@@H]1O	–	-5.06% (inactive)
CC(NCc1ccc2c(c1)nc(NC(=O)c1ccc(-c3cn[nH]c3)s1)n2CC(C)(C)O)C(C)(C)C (stereo not given)	810 nM (active)	–
CC1(C)O[C@@H]2C[C@@H]3[C@H]4C[C@@H](F)C5=CC(=O)C=C[C@]5(C)[C@@]4(F)[C@@H](O)C[C@]3(C)[C@]2(C(=O)CO)O1	10200 nM (active)	–
CC[C@H]1CN2CCc3cc(OC)c(OC)cc3[C@@H]2C[C@@H]1C[C@H]1NCCc2cc(OC)c(OC)cc21	2040 nM (active)	–
